The list is not random: actives were taken first. Their share in the collection is about 4.6%.
NFkB transloc pot: enhances IL-1B driven NFkB nuclear translocation; HUVEC IL-1B NFkB p65 nuclear translocation imaging; activation, % at 2 µM; 94,000 tested, 0.3% active; AID 819;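 active = activation above 40%, about the mean plus 3 SD, also judged a hit on visual image review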;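 note: percent activation is computed from the nuclear over cytoplasmic p65 intensity ratio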
Cav3 T inh: blocks human Cav3.2 T-type calcium channel. Cav3.2-expressing cells, Fluo-4 calcium fluorescence FDSS; stronger effect = lower value. O95180. 100,000 tested, 4% active. AID 449739. B-score at 10 µM;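 active = single-dose well whose peak fluorescence ratio is a statistical outlier from its plate by either plate-standardised score or position-corrected B-score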
sEH act: soluble epoxide hydrolase (human) activation; P34913; purified human sEH enzymatic activity, activator screen; activation, % at 2 µM; 91,000 tested, 0.04% active; AID 717; in the data active = activation above about 37%
Target sequence (P34913 whole entry, looked up): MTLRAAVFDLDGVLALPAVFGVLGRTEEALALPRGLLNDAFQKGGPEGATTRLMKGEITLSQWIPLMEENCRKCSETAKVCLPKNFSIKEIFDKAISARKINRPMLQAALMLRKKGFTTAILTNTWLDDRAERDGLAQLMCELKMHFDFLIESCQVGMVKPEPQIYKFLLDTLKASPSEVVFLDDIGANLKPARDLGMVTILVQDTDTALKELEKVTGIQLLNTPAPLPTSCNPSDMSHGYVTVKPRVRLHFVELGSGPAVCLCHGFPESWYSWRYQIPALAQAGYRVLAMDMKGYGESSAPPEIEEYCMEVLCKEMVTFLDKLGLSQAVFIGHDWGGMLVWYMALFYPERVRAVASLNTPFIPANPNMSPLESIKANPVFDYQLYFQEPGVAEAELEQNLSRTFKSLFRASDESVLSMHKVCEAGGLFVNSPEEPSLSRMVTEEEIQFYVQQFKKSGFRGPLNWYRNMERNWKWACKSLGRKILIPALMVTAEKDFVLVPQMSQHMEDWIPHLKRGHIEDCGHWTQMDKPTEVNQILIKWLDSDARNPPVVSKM
NFkB transloc inh: blocks IL-1B driven NFkB nuclear translocation in HUVEC cells; 94,000 tested, 0.43% active; HUVEC IL-1B NFkB p65 nuclear translocation imaging; AID 796; inhibition, % at 2 µM;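 active = inhibition above about 30% together with a positive call from visual inspection of the well image, limit read from the data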;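 note: nuclear over cytoplasmic p65 intensity ratio measured by imaging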
HUVEC tox IL1B: HUVEC cytotoxicity counter-screen, IL-1B stimulated. HUVEC cell count loss, Hoechst imaging. cell count reduction, % at 2 µM. AID 845. 94,000 tested, 0.41% active;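 active = cell count reduction more than 3 SD above the screen-wide mean, cut at about 70% in these data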
sEH inh: inhibitors of human soluble epoxide hydrolase; P34913; recombinant human sEH enzymatic activity assay; inhibition, % at 2 µM; 91,000 tested, 0.34% active; in the data active = inhibition above about 80%
Each line names hits and unclear results; the compound was inactive in the other large screens.

N=C1/C(=C/c2cccs2)C(=O)N=C2SN=C(SCc3ccccc3)N12	Cav3 T inh -7.7
c1ccc(Cn2cnc3ccccc32)cc1	HUVEC tox IL1B 95
CCOC(=O)c1ccc(NC(=O)CSc2nnc(CCc3ccc(C)o3)n2-c2ccccc2)cc1	none
CCOC(=O)C1=C(c2ccccc2)O/C(=C(/C#N)C(F)(F)F)S1	NFkB transloc inh 56
CCOC(=O)c1nnn(-c2nonc2N)c1-c1ccc(C)cc1	none
COC(=O)c1ccc2c(c1)C(C)(C)C(/C=C/c1ccc(OC)c(OC)c1OC)=[N+]2C	NFkB transloc inh 37
Cc1ccc(/C=C2\SC(=S)N(c3c(C)n(C)n(-c4ccccc4)c3=O)C2=O)cc1	Cav3 T inh -5
Cc1ccc(-n2ncc3c(NCc4ccc5c(c4)OCO5)ncnc32)c(C)c1	NFkB transloc pot inconclusive (no result: sEH act, sEH inh)
Cc1ccccc1NC(=O)C1(NC(=O)c2cccc(N3C(=O)CSC3c3ccccc3)c2)CCCCC1 (centres undefined)	Cav3 T inh -10
CCc1ccc(C(=O)COC(=O)C(Cc2ccccc2)NC(=O)c2ccc(Cl)cc2)cc1 (centres undefined)	Cav3 T inh -4.79
CCOc1ccc(NC(=O)C2CCN(C(=O)NC3CCCCC3)CC2)cc1	none
CCC(COC(=O)Nc1cccc(C)c1C)NC(=O)OCC(C)C (centres undefined)	NFkB transloc inh 31
CCCc1cc(=O)oc2cc(C)cc(O)c12	none
COC(=O)C(Cc1ccccc1)NC(=O)CSc1nc(C)cc(=O)[nH]1 (centres undefined)	none
CN(Cc1ccccc1)C(=O)COc1cc(=O)n(C)c2ccccc12	none
Cn1c(SCc2cc(=O)[nH]c3ccccc23)nnc1-c1ccco1	none (no result: NFkB transloc pot, NFkB transloc inh, HUVEC tox IL1B)
CCCc1cc(=O)n2c([nH]c3ccccc32)c1C#N	NFkB transloc inh 36
Cc1cc(NC(=O)Cn2nc3c(cc2=O)CCCC3)ccc1Br	Cav3 T inh -6.2
COc1ccc(-c2cc(C(=O)Nc3c(C)nn(Cc4ccccc4)c3C)no2)cc1	none
Cc1nn(-c2ccccc2)c(C)c1C(=O)OCC(=O)c1c(N)n(CC(C)C)c(=O)n(C)c1=O	Cav3 T inh -3.8 (no result: NFkB transloc pot, sEH act, NFkB transloc inh, HUVEC tox IL1B, sEH inh)
CNc1nc(SCc2ccc(C)cc2)nc2c1CCCC2	Cav3 T inh -6, NFkB transloc inh 42
Cc1ccc(C(=O)N/C(=C\c2cccs2)C(=O)NCc2ccncc2)cc1	none
Cc1cc(NC(=O)CSc2nc3c(c(=O)n2-c2ccc(Br)cc2)SCC3)no1	none
COc1cccc(N(CC(=O)NCCSc2ccccc2)S(C)(=O)=O)c1	none
COc1cccc(/C(C#N)=C/c2c(-c3ccc(Cl)cc3)nc3c(C)cccn23)c1	none
CC(C)Oc1ccc(NC(=O)c2ccncc2)cc1	none
CSc1cccc(NC(=O)CN(C2CCCCC2)S(C)(=O)=O)c1	Cav3 T inh -5.1
COc1ccccc1NC(=O)COc1ccc(/C=N/NC(=O)CSCc2ccc(Cl)cc2)cc1	none (no result: Cav3 T inh)
COc1ccc(Cl)cc1NC(=O)CCCN1C(=O)CCC1=O	none
O=C(Cn1c(=O)c2c(ncn2C2CCCC2)n(Cc2ccccc2)c1=O)N1CCc2ccccc21	Cav3 T inh -4.4
CC(C)N=c1cc2n(-c3ccc(Cl)cc3)c3ccccc3nc-2cc1Nc1ccc(Cl)cc1	Cav3 T inh -3.9 (no result: NFkB transloc pot, sEH act, NFkB transloc inh, HUVEC tox IL1B, sEH inh)
CS(=O)(=O)N(CC(=O)NCCSCc1c(F)cccc1Cl)c1ccc2c(c1)OCO2	Cav3 T inh -6.5
Cc1nc(N2CCOCC2)c(C#N)c2c1COC(C)(C)C2	none
Cc1ccc2[nH]c(=O)c(CN(Cc3ccccc3)Cc3nnnn3C3CCCC3)cc2c1	HUVEC tox IL1B 72
Cc1noc(NS(=O)(=O)c2ccc(NC(=O)CSc3ncccn3)cc2)c1C	NFkB transloc pot inconclusive
CC(C)(C)NC(=O)CN(C(=O)Cn1nnc(-c2ccc(Cl)cc2)n1)C1CCN(Cc2ccccc2)CC1	Cav3 T inh -7.6
CCCCCn1c(SCc2ccncc2)nc2cc(C(=O)NCc3ccco3)ccc2c1=O	Cav3 T inh -4.2 (no result: sEH act, sEH inh)
COc1ccc(CN2C(=O)NC3(CCCCC3)C2=O)cc1F	none
CC(=Nc1ccc(C)cc1)c1sc2ccccc2c1O	none
CCOC(=O)c1sc(NC(=O)c2cc(-c3ccccc3C)nc3ccccc23)c(C#N)c1C	Cav3 T inh -6.8
Cc1nn(Cc2ccc(Cl)c(Cl)c2)c(C)c1NC(=O)c1cc(CC(C)C)on1	Cav3 T inh -8.6 (no result: NFkB transloc pot, sEH act, NFkB transloc inh, HUVEC tox IL1B, sEH inh)
CCOc1nc(-c2ccncc2)nc2ccccc12	none
COn1c(SCC(N)=O)nc2ccccc2c1=O	none (no result: sEH act, sEH inh)
O=C(NC(CSCc1ccccc1)C(=O)N/N=C/c1ccc(O)cc1O)c1ccc([N+](=O)[O-])cc1 (centres undefined)	Cav3 T inh -4.7
CCn1c(Cc2cccc3ccccc23)nnc1SCC(=O)Nc1nccs1	Cav3 T inh -5.9
COCCn1c(=NC(=O)CSC(C)=O)sc2cc(OC)ccc21	Cav3 T inh -5.9 (no result: NFkB transloc pot, sEH act, NFkB transloc inh, HUVEC tox IL1B, sEH inh)
CC1CC(C)CN(C(=O)Cn2c(SCC(=O)N3CCc4ccccc4C3)nc3ccccc32)C1 (centres undefined)	Cav3 T inh -8.4
Cc1cccc(N2CCN(C(=O)c3ccc(CS(=O)(=O)c4ccccc4C)o3)CC2C)c1 (centres undefined)	NFkB transloc pot 48.5, Cav3 T inh -5.74
Cc1ccc(-c2nnc(SCC(=O)Nc3ccccc3F)o2)cc1	none
O=C1N/C(=N/NC(=O)c2cccc3ccccc23)S/C1=C\c1ccccc1OCc1ccccc1	Cav3 T inh -5.16
COC(=O)CN(c1nc(C)c(Br)c(OC)n1)S(=O)(=O)c1ccc(C)cc1	Cav3 T inh -5.5
COc1ccc(C(=O)CSc2nnc(-c3ccccn3)n2Cc2ccco2)cc1	none
COc1ccc(N2CCN(Cc3nc(-c4ccc(Cl)cc4Cl)no3)CC2)cc1	none
CCCSc1nc(SCC(=O)NCc2ccccc2)c2c3c(sc2n1)COC(C)(CC)C3 (centres undefined)	none (no result: sEH act, sEH inh)
Cc1cc(Cl)ccc1OCCCC(=O)N1CCCc2ccccc21	none
NS(=O)(=O)c1ccc(CNC(=O)/C=C/c2c(Cl)cccc2Cl)cc1	sEH inh 91.6 (no result: Cav3 T inh)
O=C(C1CC1)N1CCc2cc(Br)cc(S(=O)(=O)NC3CCCCC3)c21	none (no result: NFkB transloc pot, sEH act, NFkB transloc inh, HUVEC tox IL1B, sEH inh)
COc1cc(C(=O)Nc2ccc3c(c2)OCCO3)c(-n2cnnn2)cc1OC	none
C=CCn1c(SCC(N)=O)nnc1-c1cc(Br)ccc1O	none
Fc1ccc(Br)cc1C1C=C(c2cccnc2)Nc2ncnn21 (centres undefined)	none (no result: NFkB transloc pot, sEH act, NFkB transloc inh, HUVEC tox IL1B, sEH inh)
Cc1ccc(S(=O)(=O)NCCC(=O)O)cc1	none
